Consider 31 compounds from PubChem BioAssay (EPA / NIEHS).

Values joined by “and” are separate entries in the source; they are usually repeats but may differ in a detail not shown here. Equal values may be shown once. Records with an inconclusive call do not appear. Some structures have more than one record in an assay (separate samples or runs), and their calls can disagree. Active and inactive are the calls of the source. Rule for the calls: active = hit-call score of the fitted dose curve at least 0.9, where 1 is the maximum; inconclusive = response in the unintended direction; inactive = score below 0.9.

The target of the first experiment is Cellular tumor antigen p53 (Homo sapiens) (UniProt P04637). Description: TOX21_p53_BLA_p2_ratio: Tox21 HCT-116 p53 Agonism Beta-lactamase Assay, Ratio, Phase 2 (AID 2283592). Put shortly: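 First, HCT116 reporter cells settle for 5 h at 37C. Next, DMSO compound solutions are pinned in (217-fold dilution) and left 16 h. Finally, CCF4-AM substrate is loaded 2 h at room temperature and the 460/530 nm ratio read.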
Chain of Cellular tumor antigen p53 (Homo sapiens) (P04637 whole entry, looked up): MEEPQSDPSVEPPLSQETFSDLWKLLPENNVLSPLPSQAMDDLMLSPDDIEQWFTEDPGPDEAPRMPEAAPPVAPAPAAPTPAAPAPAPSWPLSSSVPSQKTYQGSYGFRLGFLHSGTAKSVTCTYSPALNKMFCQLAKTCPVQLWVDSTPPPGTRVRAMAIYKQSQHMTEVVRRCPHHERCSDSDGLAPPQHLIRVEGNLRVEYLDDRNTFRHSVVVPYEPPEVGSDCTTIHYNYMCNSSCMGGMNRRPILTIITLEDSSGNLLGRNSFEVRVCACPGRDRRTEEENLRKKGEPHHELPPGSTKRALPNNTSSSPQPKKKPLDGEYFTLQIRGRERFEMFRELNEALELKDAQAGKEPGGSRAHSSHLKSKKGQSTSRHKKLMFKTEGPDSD
Regarding `NC(=NCCCCCCN=C(N)/N=C(\N)Nc1ccc(Cl)cc1)/N=C(\N)Nc1ccc(Cl)cc1`, the half-maximal activity concentration (AC50) is 59.8 µM (active) [middle of 4 runs] and the outcome was inactive.

In the case of `CCC(C)c1nccnc1OC` (stereo not drawn), the outcome was inactive. In the case of `O=C(O)C(=O)O`, the outcome was inactive. Consider `O=C(O)c1cccc(C(=O)O)n1`, for which the result was inactive. For `CC1=NN(c2ccccc2)C(=O)C1`, the result was inactive.

Regarding `Clc1ccc(Nc2nnc(Cc3ccncc3)c3ccccc23)cc1`, the result was inactive. As for `NCc1cccc(CN)c1`, the outcome was inactive. With `CCC(=O)O`, the result was inactive. For the compound `CC(=O)CC(C)C`, the outcome was inactive. Regarding `C=CC(C)(CCC=C(C)C)OC(C)=O` (stereo not drawn), the result was inactive. With `C[C@]12CC[C@@H]3c4ccc(O)cc4CC[C@H]3[C@@H]1C[C@@H](O)[C@@H]2O`, the result was inactive.

Regarding `Cc1ccc(C(=O)c2ccccc2)cc1`, the outcome was inactive. Turning to `CCCCCCCCCCCCOC(=O)c1cc(O)c(O)c(O)c1`, the concentration at half-maximal activity (AC50) was 24.7 µM (active) and 32.4 µM (active).

Regarding `CCC1CO1` (stereo not drawn), the result was inactive. With `CCOC(C)=O`, the outcome was inactive. As to `O=C(c1cc(O)c(O)c(O)c1)c1ccc(O)c(O)c1O`, the half-maximal activity concentration (AC50) was 59.5 µM (active) and 61.8 µM (active). On to `CCC(=O)C=Cc1ccc(OC)cc1`, for which the result was inactive.

As for `O=C1c2ccccc2C(=O)c2c(O)c(O)cc(O)c21`, the AC50 was 42.8 µM (active). With `NCCN`, the outcome was inactive. For the compound `COCN(COC)c1nc(N(COC)COC)nc(N(COC)COC)n1`, the outcome was inactive. The same measure, in the same setting: as for `CCOC(=O)CN[C@@H](C(=O)N1CC[C@H]1C(=O)NCc1ccc(/C(N)=N/O)cc1)C1CCCCC1`, the entry is “inactive”. Regarding `OCC1CCC(CO)CC1` (stereo not drawn), the result was inactive. Still for that read-out and setting: the entry for `Cc1cc(C(C)(C)C)c(O)c(C(C)(C)C)c1` is “inactive”; for `Cc1ccc(C)c(S(=O)(=O)O)c1` it is “inactive”; for `CC(C)(C)C1CCCCC1O` (stereo not drawn) it is “inactive”.

Tested on in a further experiment: not listed separately
Put plainly: TOX21_p53_BLA_p3_viability: Viability Assessment in the Tox21 HCT-116 p53 Agonism Beta-lactamase Assay, Phase 3 (AID 2283593).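 Note: cells exposed to compound for 16 h before reading.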 Put shortly: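 HCT116 cells, 4000/well, dosed 5 h after plating by pin transfer (217-fold dilution from DMSO stock) and incubated 16 h at 37C, 5% CO2. Viability read as ATP luminescence with CellTiter-Glo after 30 min at room temperature.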
With `CCN(CC)CC`, the compound was classed as inactive. With `O=C(O)c1cccc(C(=O)O)n1`, the outcome was inactive. In the case of `CC1=NN(c2ccccc2)C(=O)C1`, the result was inactive. Same read-out and setting: the entry for `c1ccc(CNc2ncnc3c2ncn3C2CCCCO2)cc1` (stereo not drawn) is “inactive”; for `Cc1ccc(S(=O)(=O)O)cc1` it is “inactive”. Regarding `CCOCCOCC`, the outcome was inactive. Turning to `C=CC(C)(CCC=C(C)C)OC(C)=O` (stereo not drawn), the compound was called inactive.

Consider `C[C@]12CC[C@@H]3c4ccc(O)cc4CC[C@H]3[C@@H]1C[C@@H](O)[C@@H]2O`, for which the result was inactive. `CCCCCCCCCCCCOC(=O)c1cc(O)c(O)c(O)c1`: the half-maximal activity concentration (AC50) was 49.2 µM (active) and 77.1 µM (active). In the case of `CCOC(C)=O`, the outcome was inactive. `O=C(c1cc(O)c(O)c(O)c1)c1ccc(O)c(O)c1O`: the result was inactive. For the compound `CCC(=O)C=Cc1ccc(OC)cc1`, the compound was classed as inactive. As to `COC(=O)CC(C(C)=O)C(=O)OC` (stereo not drawn), the outcome was inactive. As to `CCOC(=O)CN[C@@H](C(=O)N1CC[C@H]1C(=O)NCc1ccc(/C(N)=N/O)cc1)C1CCCCC1`, the outcome was inactive. Turning to `CC(C)C=O`, the result was inactive.

Take `Cc1cc(C(C)(C)C)c(O)c(C(C)(C)C)c1`: the call was inactive. Take `CC(C)(C)C1CCCCC1O` (stereo not drawn): the compound was called inactive.
